Assay outcomes from PubChem BioAssay.
Many of the other results were omitted from the sample, so hits are more common in it than they were.
Dicer processing = blocks human Dicer maturation of pre-miR-21; 47,000 tested, 6% active; z-score at 25 µM; Q9UPY3; cat-ELCCA pre-miR-21 Dicer processing, chemiluminescence; active compounds read high; AID 1347074; in the data active = z-score above about 3, passing the limit was not always enough;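 also: plate controls were vehicle for no effect and no enzyme for full effect; higher signal means more uncleaved substrate so more Dicer inhibition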
* hit, by the source's call.

SMILES	Dicer processing
Cc1nn(-c2ccccc2)c(C)c1C(=O)O	8.4*
COCCOC(=O)c1c(C)oc2ccc(OC(=O)c3ccco3)cc12	1.3
O=[N+]([O-])c1ccc(C2N(Cc3ccccc3)CCC3CCCCN32)cc1 (stereo unspecified)	-0.85
Cc1cc(=O)[nH]c(SCC(=O)c2ccc(F)cc2)n1	1.7
Cn1c(-c2ccc(F)cc2)cnc1NCc1ccc(Br)cc1	3.7
Cn1c(=O)c2c(nc(NCCCO)n2Cc2ccccc2F)n(C)c1=O	0.32
O=C(Nc1cccnc1)c1cc2nc(-c3ccc(Cl)cc3)cc(C(F)(F)F)n2n1	-2.2
O=C(Nc1nnc(C(F)(F)F)s1)c1c(F)cccc1F	-0.09
CN(C)c1ccc(CNc2nc3ccccc3n2C)cc1	-0.16
CCOC(=O)N1CCc2c(sc(NC(=O)CN3CCc4ccccc43)c2C#N)C1	5.3*
Fc1ccc(Cc2cn3cc(-c4ccccc4)nc3s2)cc1	0.05
CCOc1cccc(C2c3c(oc4ccccc4c3=O)C(=O)N2Cc2ccc3c(c2)OCO3)c1 (stereo unspecified)	-0.13
CCCOc1ccc(C2c3c(oc4ccc(F)cc4c3=O)C(=O)N2CCCN(C)C)cc1OCC (stereo unspecified)	-0.62
CC(C)(C)c1ccc(-c2nc(NC(=O)CSc3ncn[nH]3)ns2)cc1	7.1*
CCOc1cc(C(F)(F)F)cnc1C(=N)N	0.92
COCCn1cc2c(c1-c1ccccc1)c(=O)n(C)c(=O)n2C	0.38
CCOC(=O)C1=C(C)N(c2ccccc2)C(=O)C1	2
CNC(=S)Nc1ccccc1-n1cccc1	0.85
CC1=C(C(=O)OCCOc2ccccc2)C(c2ccc3c(c2)OCO3)C2=C(CC(C)(C)CC2=O)N1 (stereo unspecified)	2.1
CC(=O)N1C(=O)N(C(C)=O)C(O)C1O (stereo unspecified)	0.14
O=C(On1c(-c2ccccc2)nc2ccccc2c1=O)c1ccc(F)cc1	0.38
COc1ccc(C(=O)CC2(O)C(=O)N(CCc3ccccc3)c3ccc(Br)cc32)cc1 (stereo unspecified)	-0.4
O=C(Nc1cnn(Cc2ccc(F)cc2)c1)c1nc2ncccn2n1	-0.2
Cc1occc1C(=O)C(C#N)=C1SCCCCS1	-0.89
Cc1occc1-c1nnc(SCC(=O)O)o1	3.4*
SMILES	Dicer processing
COC(=O)C1=C(C)Nc2nc3ccccc3n2C1c1ccncc1 (stereo unspecified)	-1.5
Cc1cc(C)nc(SCCC(=O)O)n1	3.2*
COCc1cc(=O)oc2cc(NS(C)(=O)=O)ccc12	1.2
O=C(O)c1ccccc1-c1c2ccc3cc(O)ccc3c2oc2c1ccc1cc(=O)ccc12	4.3*
Cc1ccc(-c2cn3c4ccccc4nc3n2CCO)cc1	1.3
CCCN1C(=O)C(O)(CC(=O)c2ccco2)c2ccccc21 (stereo unspecified)	0.02
O=C(Cc1ccc(Cl)cc1)c1ccc(O)cc1O	4.1*
COc1ccc2nc(SCC(=O)Nc3ccc4c(c3)OCO4)[nH]c2c1	0.21
CCOC(=O)C1CCN(c2ccccc2CN2CCN(Cc3ccccc3)CC2)CC1	-0.81
Cc1nc2oc3c(-c4ccc(Br)cc4)ncnc3c2c2c1COC(C)(C)C2	-0.79
COc1ccc(C)cc1NC(c1ccccn1)c1ccc2cccnc2c1O (stereo unspecified)	-0.11
COc1ccc(C(=O)CC(=O)c2ccc(C(C)(C)C)cc2)cc1	-0.14
COc1ccc(-c2nc3c4cnn(-c5ccc(C)cc5)c4ncn3n2)cc1OC	-0.15
N#C/C(=C\c1cccc(Cl)c1Cl)c1nc2ccccc2s1	-0.37
NC(N)=NC(N)=Nc1cc(Cl)cc(Cl)c1	-0.42
O=C(O)CNC(=O)c1ccc(Br)cc1	0.52
Brc1ccc(OCc2nc(-c3cccs3)no2)cc1	2.7
COC(=O)C12CCCC(C(N)=O)(CCC1)C2	0.95
Cn1ncc(Br)c1NC(=O)c1ccccc1	0.45
O=C1CSC(=Nc2c(Cl)cccc2Cl)N1CCc1ccccc1	2.8
COC(=O)c1c(NC(=O)c2c(OC)cccc2OC)sc2c1CCC2	1.5
CCCCCCOC(=O)c1ccc(OC(=O)c2cncc(Br)c2)cc1	1.4
Oc1ccc2ncccc2c1C(Nc1ccccn1)c1ccccc1F (stereo unspecified)	1.4
Cc1ccc(N2C(=O)C3C4c5ccccc5C(C(=O)O)(c5ccccc54)C3C2=O)c(Br)c1 (stereo unspecified)	-0.81
Cc1ccccc1C1CC(=O)Nc2nc(N)[nH]c(=O)c21 (stereo unspecified)	-1.5
SMILES	Dicer processing
CCC(C)C(C(=O)O)N1C(=O)NC2NC(=O)NC21 (stereo unspecified)	1.2
O=C(NCc1ccccc1)N/N=C/c1cccs1	1.4
C=C(C)CC1C(=O)N(C(=O)c2c(Cl)cccc2Cl)N=C1C (stereo unspecified)	3.4*
C=CCSc1nnc2[nH]c(=O)cc(N)n12	5.2*
COCc1nc(-c2ccc(-c3ccc(Cl)cc3)nc2OC)no1	-0.2
CCOC(=O)c1ccc(CSc2n[nH]c(C)n2)o1	-1
COCCOC(=O)C1=C(C)NC2=C(C(=O)CC(C)(C)C2)C1c1cccc(OCc2ccccc2)c1 (stereo unspecified)	1.4
COC(=O)c1ccc(CN(C)C)o1	5.8*
S=c1[nH]nc(NC2CCCCC2)s1	0.77
c1coc(CN2CN(CCN3CCOCC3)Cn3c2nc2ccccc23)c1	-1.6
Nc1cc(NC(=O)c2ccccc2O)ccc1Cl	5.6*
Cc1cc(Cl)ccc1NC(=S)NNC(=O)c1ccccc1Cl	-1.4
CC(=O)Nc1nc(NC(C)=O)nc(-c2ccccc2C(F)(F)F)n1	2.5
CCOC(=O)c1sc(NC(=O)c2sc3ccccc3c2Cl)nc1C	-0.51
CCCCOC(=O)C(C)Oc1ccc2c(=O)c(-c3ccccc3)coc2c1 (stereo unspecified)	1.2
COc1ccc(CN2CCN(Cc3cc(Br)ccc3O)CC2)cc1OC	2
Cc1nc2cc(NCc3ccco3)ccc2n1C	1.9
O=C(Nc1ccc(F)cc1)Nc1nc2ccccc2s1	0.83
CCOC(=O)/C(C#N)=C\Nc1cc(OC)cc2cccnc12	-0.79
CCOC(=O)c1ccc2nc(C(F)(F)F)cc(N3CC(C)CC(C)C3)c2c1 (stereo unspecified)	-1.5
COc1ccc2c(=O)c(-c3ccc(Cl)cc3)c(C(F)(F)F)oc2c1	-0.51
CC(C)Cn1c(NCc2ccco2)nc2c1c(=O)[nH]c(=O)n2C	4.5*
COc1ccc(/C=C/c2ccc(OC)cc2)cc1	3.1*
COc1ccc(C2CC(=O)C3=C(C2)Nc2ccccc2NC3c2ccc(OC)cc2)cc1 (stereo unspecified)	4.5*
c1ccc(-n2cnc3cc(NCc4ccccn4)ccc32)cc1	2.6
SMILES	Dicer processing
CCOC(=O)c1cc(C)nc2ccc(Br)cc12	-0.87
COc1cc2ncnc(NC3CCCCC3)c2cc1OC	-0.29
c1ccc(-c2noc(CSc3nnc(-c4cccs4)n3-c3ccccc3)n2)cc1	3.6*
CCOc1ccc(-c2cnc(NCc3cc(Cl)ccc3O)n2C)cc1	2.8
O=C(Nc1ccc(Cl)cc1)N1N=C2c3ccccc3CCC2C1c1cccs1 (stereo unspecified)	-0.38
COc1ccc(Nc2ccnc3ccccc23)cc1	3.6*
O=C(Oc1cccc2cccnc12)c1ccco1	-2.4
O=C1SC(Nc2cccc(F)c2)C(=O)N1c1ccccc1 (stereo unspecified)	7.3*
O=C1c2ccccc2NC(c2ccc3c(c2)OCO3)N1Cc1ccccc1 (stereo unspecified)	3.4*
CSc1sc(C)cc1C1C(C#N)=C(N)N(c2cccnc2)C2=C1C(=O)CC(c1ccccc1)C2 (stereo unspecified)	5.8*
